Reference: PubChem BioAssay (NCI)
Where “and” joins values, the source holds several entries; their conditions need not be identical. Identical values can stand only once. The panel holds about 79,000 compounds, 15% with a hit somewhere; the sample as a whole holds those more often. Values without a mark were called inactive. No stated cut-off is given here; in the data, active means growth inhibition above about 70%; inactive means the rest.

Assay: NCI Yeast Anticancer Drug Screen. Data for the rad50 strain (AID 155);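 further: 0% = growth of vehicle-only cultures of the same strain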
Settings: S. cerevisiae rad50 strain growth inhibition, active compounds read high; at 50.0 µM unless noted
Outline: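 Genetically altered yeast (DNA repair pathway); compound treatment; growth inhibition vs vehicle ctrl.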
`Nc1ccc(OCc2ccccc2)cc1[N+](=O)[O-]` gave a growth inhibition of 6.4%. For `COC(=O)c1cc(C(=O)OC)c(CC(=O)C(=O)NC2C3CC4CC(C3)CC2C4)nc1CC(=O)C(=O)NC1C2CC3CC(C2)CC1C3` (stereo not given), the growth inhibition was 0.5%. In the case of `COc1ccc(-c2nnc(N)s2)cc1OC`, the growth inhibition is reported as 16.4%. Compound `CC1(CO)C2CCC(CC2)C1CO` (stereo not given) has a growth inhibition of -3%. Compound `CC(C)CCCC(C)C1CCC2C3CC4OC45CC(O)CCC5(C)C3CCC12C` (stereo not given) has a growth inhibition of 42.4%. In the case of `COC(=O)C(Cc1ccccc1)C(=O)C(CC(=O)OC(C)(C)C)NC(=O)OC(C)(C)C` (stereo not given), the growth inhibition is reported as 14.7%. Compound `O=C(O)c1cscc1Cc1cccs1` has a growth inhibition of 0.05%. `CSc1ccc(NC(=O)c2ccc(Cl)cc2)cc1` showed a growth inhibition of -13.7%. With `COc1ccc2c(c1)-c1c(ccc(OC)c1O)CC(c1ccccc1)[N+](C)(C)CC2` (stereo not given) the growth inhibition was -5.8%. Work on `CC1=Nc2ccccc2C12C(c1ccccc1)C(c1ccccc1)C(=O)N1c3ccccc3CC12` (stereo not given) yielded a growth inhibition of -2.25%. In the case of `O=CC(O)C(Cl)C(Cl)C(O)CCl` (stereo not given), the growth inhibition is reported as -0.65% and 2.1%. Work on `C=C1CC[C@@H](C)[C@](C)(CCc2ccoc2)C/C=C\C=C/1C(=O)O` yielded a growth inhibition of 23.7%. `O=c1[nH]c(=O)c2[nH]c(Br)nc2[nH]1` showed a growth inhibition of 2.35%. For `N#CC(C(=O)C(=O)Nc1nccs1)c1ccccc1` (stereo not given), the growth inhibition was 5.85%. `CCCCc1cc(C(=O)OC/C(C)=N/NC(N)=O)c2ccccc2n1` gave a growth inhibition of -6.7%. For `CC(=O)Nc1cccc(OC(=O)Nc2ccc(F)c(Cl)c2)c1`, the growth inhibition was 57.6%. With `OC1COC(OCc2ccccc2)C(O)C1O` (stereo not given) the growth inhibition was -16.4% and -2.85%. `COc1nc(NC2OC(CO)C(O)C(O)C2O)c(I)c(=O)[nH]1` (stereo not given) gave a growth inhibition of 5.3%. Compound `CC(=O)CC(C)(C)c1cc(-c2ccccc2)on1` has a growth inhibition of 20.8%. In the case of `COc1ccc(C(c2ccc(OC)cc2)N2C(=O)CCC2C(=O)O)cc1` (stereo not given), the growth inhibition is reported as -28.6%. In the case of `CCOC(=O)c1cccc(N)c1C(=O)OCCN(CC)CC`, the growth inhibition is reported as 1.65%. Compound `CCCCCCC1OC(C)C(C)O1` (stereo not given) has a growth inhibition of 30.8%. Work on `O=C(O)C1(F)CC1(c1ccccc1)c1ccccc1` (stereo not given) yielded a growth inhibition of -4.7%. `c1nc2nc(N3CCOCC3)nc(N3CCOCC3)c2[nH]1` showed a growth inhibition of 11.8%. `COc1ccccc1C(=O)N/N=C/c1cccc([N+](=O)[O-])c1` showed a growth inhibition of -2.15%. For `COC(=O)c1ccccc1NS(=O)(=O)c1ccc(Cl)cc1`, the growth inhibition was 42.2%. Work on `CO/N=C1/OC(=O)OCC1(c1ccccc1)c1ccccc1` yielded a growth inhibition of 5.45%. With `CCOC(=O)C(C)NC(=O)c1ccccc1` (stereo not given) the growth inhibition was 0.25%. Work on `Cn1c([N+](=O)[O-])cnc1CSc1nc(-c2ccccc2)no1` yielded a growth inhibition of 17.9%. Work on `COC1CCC(=O)N1CN(C(C)=O)c1ccc(C)cc1` (stereo not given) yielded a growth inhibition of 10.4%. For `COc1ccc(COC(=O)Nc2ccc(Br)cc2)c(OC)c1`, the growth inhibition was -5.05%. In the case of `O=C1OC(c2ccccc2)=N/C1=C\c1ccccc1`, the growth inhibition is reported as -24% and 23.1%. With `CCC1(C=O)C(=O)NC(=O)N1C` (stereo not given) the growth inhibition was 3.4%. For `CCN(CCOC)C(C)=O`, the growth inhibition was 2.15%. Compound `O=C1CCCc2ccc3c(c21)CC1(Cc2cc4c(cc2C1)CCCC4)C3` has a growth inhibition of -22.6%. In the case of `CN(C)c1ccc(NC(=O)C(c2ccccc2)c2ccccc2)cc1`, the growth inhibition is reported as 6.8%. For `ClC(Cl)(Cl)c1ncnc2nc[nH]c12`, the growth inhibition was -15.1%. `O=c1c(O)c(-c2cc(O)c(O)c(O)c2)oc2cc(O)cc(O)c12` gave a growth inhibition of 13.7%. Work on `CCOC(CC(=O)NCCNC(C)=O)OCC` yielded a growth inhibition of 38%. For `O=C1c2ccccc2CC(c2ccccc2)N1c1ccccc1` (stereo not given), the growth inhibition was 51.1%.
